The full data set covers some 7,900 targets. This sample favours those with a hit. About 0.6% of all pairs of compound and target were hits. Values without a mark were called inactive.
Columns and labels:
Assay in all cases: log2 fold change, soluble protein after heating vs DMSO (PISA); higher = thermal stabilisation; K562 cells, 10 uM, 30 min; active = over 0.2 and 3.5 SD of the protein, either way, in both replicates (recomputed)
bafetinib = compound: Cc1ccc(NC(=O)c2ccc(CN3CC[C@H](N(C)C)C3)c(C(F)(F)F)c2)cc1Nc1nccc(-c2cncnc2)n1 [bafetinib]
How it was run: (§1)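 Soluble protein was quantified by TMTpro 16plex LC-MS/MS after channel sums were equalised. It was obtained as the supernatant after 21,000xg for 90 min from pooled aliquots of K562 cells (2×10^6 cells/mL, 10 μM compound, 30 min) heated for 3 min across 48°C-58°C and extracted in PBS with 0.5% NP-40 at 4°C. Thermal stability values are relative to control samples and come from duplicates. They are given as log2 fold changes.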

nilotinib = compound: Cc1cn(-c2cc(NC(=O)c3ccc(C)c(Nc4nccc(-c5cccnc5)n4)c3)cc(C(F)(F)F)c2)cn1 [nilotinib]
How it was run: as §1

[1] = compound: Cc1nc(Nc2n[nH]c3c2CN(C(=O)N[C@H](CN(C)C)c2ccccc2)C3(C)C)c2sccc2n1
How it was run: as §1

dasatinib = compound: Cc1nc(Nc2ncc(C(=O)Nc3c(C)cccc3Cl)s2)cc(N2CCN(CCO)CC2)n1 [dasatinib]
How it was run: as §1

[2] = compound: Cc1ncc(-c2ccnc(Nc3ccc(S(C)(=O)=O)cc3)n2)n1C(C)C
How it was run: as §1

[3] = compound: Cn1cc(-c2ccc3c(c2)CCN3C(=O)Cc2cccc(C(F)(F)F)c2)c2c(N)ncnc21
How it was run: as §1

[4] = compound: Cn1cc(-c2ccc3nnc(C(F)(F)c4ccc5ncccc5c4)n3n2)cn1
How it was run: as §1

tipifarnib = compound: Cn1cncc1[C@@](N)(c1ccc(Cl)cc1)c1ccc2c(c1)c(-c1cccc(Cl)c1)cc(=O)n2C [tipifarnib]
How it was run: as §1

mubritinib = compound: FC(F)(F)c1ccc(/C=C/c2nc(COc3ccc(CCCCn4ccnn4)cc3)co2)cc1 [mubritinib]
How it was run: as §1

[5] = compound: NC(=O)Nc1cc(-c2cccc(F)c2)sc1C(=O)N[C@H]1CCCNC1
How it was run: as §1

[6] = compound: NC1(c2ccc(-c3nc4ccn5c(=O)[nH]nc5c4cc3-c3ccccc3)cc2)CCC1
How it was run: as §1

[7] = compound: NCC(=O)Nc1ccc(-n2nc(C(F)(F)F)cc2-c2ccc3c(ccc4ccccc43)c2)cc1
How it was run: as §1

entinostat = compound: Nc1ccccc1NC(=O)c1ccc(CNC(=O)OCc2cccnc2)cc1 [entinostat]
How it was run: as §1

citarinostat = compound: O=C(CCCCCCNC(=O)c1cnc(N(c2ccccc2)c2ccccc2Cl)nc1)NO [citarinostat]
How it was run: as §1

silmitasertib = compound: O=C(O)c1ccc2c(c1)nc(Nc1cccc(Cl)c1)c1ccncc12 [silmitasertib]
How it was run: as §1

[8] = compound: O=C1NC(=O)C(c2cnc3ccccn23)=C1c1cn2c3c(cc(F)cc13)CN(C(=O)N1CCCCC1)CC2
How it was run: as §1

[9] = compound: c1cc(OCCN2CCCCC2)cc(-c2n[nH]c3ccc(-c4nnc[nH]4)cc23)c1
How it was run: as §1

[10] = compound: Cc1cccc(CC(=O)N2CCc3c2ccc(-c2cn(C)c4ncnc(N)c24)c3F)n1
How it was run: as §1

vorinostat = compound: O=C(CCCCCCC(=O)Nc1ccccc1)NO [vorinostat]
How it was run: as §1

[11] = compound: NC(=O)c1cnc(N[C@@H]2CCCC[C@@H]2N)nc1Nc1cccc(-n2nccn2)c1
How it was run: as §1

Sequence of UniProt Q9H410 (Q9H410 whole entry, looked up): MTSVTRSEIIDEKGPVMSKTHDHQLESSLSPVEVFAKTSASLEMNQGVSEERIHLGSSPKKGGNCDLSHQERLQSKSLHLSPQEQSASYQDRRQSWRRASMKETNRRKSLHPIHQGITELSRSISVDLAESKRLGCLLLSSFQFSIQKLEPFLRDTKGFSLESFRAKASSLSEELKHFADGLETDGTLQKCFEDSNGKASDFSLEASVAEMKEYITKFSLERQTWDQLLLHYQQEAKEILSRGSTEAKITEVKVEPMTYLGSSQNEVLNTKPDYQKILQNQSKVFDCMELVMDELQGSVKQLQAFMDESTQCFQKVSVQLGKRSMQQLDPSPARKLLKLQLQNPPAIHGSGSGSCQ
Sequence of UniProt Q8NBI2 (Q8NBI2 whole entry, looked up): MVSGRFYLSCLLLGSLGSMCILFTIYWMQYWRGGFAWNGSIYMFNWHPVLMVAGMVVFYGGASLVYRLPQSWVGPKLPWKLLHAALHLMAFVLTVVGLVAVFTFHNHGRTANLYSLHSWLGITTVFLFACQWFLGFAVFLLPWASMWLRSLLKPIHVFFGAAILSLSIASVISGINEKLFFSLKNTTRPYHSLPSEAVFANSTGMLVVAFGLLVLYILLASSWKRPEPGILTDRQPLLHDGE
Sequence of UniProt Q9BU89 (Q9BU89 whole entry, looked up): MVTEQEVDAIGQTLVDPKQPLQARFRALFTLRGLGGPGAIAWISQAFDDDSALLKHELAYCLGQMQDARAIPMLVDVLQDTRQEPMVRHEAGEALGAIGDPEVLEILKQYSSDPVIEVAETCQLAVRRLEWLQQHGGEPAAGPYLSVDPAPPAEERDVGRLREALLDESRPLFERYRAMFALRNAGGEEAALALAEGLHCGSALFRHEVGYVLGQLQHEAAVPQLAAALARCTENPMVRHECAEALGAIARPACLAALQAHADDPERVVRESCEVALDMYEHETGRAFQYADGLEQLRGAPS
Sequence of UniProt Q9NZJ5 (Q9NZJ5 whole entry, looked up): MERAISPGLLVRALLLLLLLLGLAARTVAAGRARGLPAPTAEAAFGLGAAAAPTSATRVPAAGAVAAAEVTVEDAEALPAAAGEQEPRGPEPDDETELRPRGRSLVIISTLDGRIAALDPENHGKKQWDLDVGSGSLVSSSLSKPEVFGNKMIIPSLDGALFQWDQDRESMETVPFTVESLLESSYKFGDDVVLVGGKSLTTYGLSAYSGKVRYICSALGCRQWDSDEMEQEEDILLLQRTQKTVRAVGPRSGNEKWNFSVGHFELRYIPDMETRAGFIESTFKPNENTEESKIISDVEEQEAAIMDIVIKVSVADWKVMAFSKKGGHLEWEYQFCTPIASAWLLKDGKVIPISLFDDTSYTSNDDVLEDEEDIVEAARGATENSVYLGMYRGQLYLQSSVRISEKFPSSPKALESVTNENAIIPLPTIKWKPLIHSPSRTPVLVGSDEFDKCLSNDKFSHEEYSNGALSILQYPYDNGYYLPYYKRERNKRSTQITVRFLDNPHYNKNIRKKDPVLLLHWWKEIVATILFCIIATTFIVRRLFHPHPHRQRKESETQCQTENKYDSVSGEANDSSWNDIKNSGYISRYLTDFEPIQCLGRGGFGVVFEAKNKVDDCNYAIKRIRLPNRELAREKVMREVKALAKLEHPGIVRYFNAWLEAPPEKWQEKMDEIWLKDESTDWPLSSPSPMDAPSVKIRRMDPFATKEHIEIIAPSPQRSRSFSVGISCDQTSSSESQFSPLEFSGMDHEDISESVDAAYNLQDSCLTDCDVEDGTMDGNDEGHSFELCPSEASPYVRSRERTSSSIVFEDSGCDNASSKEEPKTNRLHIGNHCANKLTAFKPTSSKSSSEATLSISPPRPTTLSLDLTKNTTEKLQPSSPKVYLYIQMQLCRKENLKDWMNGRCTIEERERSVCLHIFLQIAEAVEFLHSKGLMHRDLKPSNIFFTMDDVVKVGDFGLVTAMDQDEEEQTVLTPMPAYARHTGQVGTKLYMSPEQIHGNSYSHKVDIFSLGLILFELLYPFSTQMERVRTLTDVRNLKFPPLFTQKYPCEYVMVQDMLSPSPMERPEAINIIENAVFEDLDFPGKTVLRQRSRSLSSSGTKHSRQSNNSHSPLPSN
Sequence of UniProt Q16531 (Q16531 whole entry, looked up): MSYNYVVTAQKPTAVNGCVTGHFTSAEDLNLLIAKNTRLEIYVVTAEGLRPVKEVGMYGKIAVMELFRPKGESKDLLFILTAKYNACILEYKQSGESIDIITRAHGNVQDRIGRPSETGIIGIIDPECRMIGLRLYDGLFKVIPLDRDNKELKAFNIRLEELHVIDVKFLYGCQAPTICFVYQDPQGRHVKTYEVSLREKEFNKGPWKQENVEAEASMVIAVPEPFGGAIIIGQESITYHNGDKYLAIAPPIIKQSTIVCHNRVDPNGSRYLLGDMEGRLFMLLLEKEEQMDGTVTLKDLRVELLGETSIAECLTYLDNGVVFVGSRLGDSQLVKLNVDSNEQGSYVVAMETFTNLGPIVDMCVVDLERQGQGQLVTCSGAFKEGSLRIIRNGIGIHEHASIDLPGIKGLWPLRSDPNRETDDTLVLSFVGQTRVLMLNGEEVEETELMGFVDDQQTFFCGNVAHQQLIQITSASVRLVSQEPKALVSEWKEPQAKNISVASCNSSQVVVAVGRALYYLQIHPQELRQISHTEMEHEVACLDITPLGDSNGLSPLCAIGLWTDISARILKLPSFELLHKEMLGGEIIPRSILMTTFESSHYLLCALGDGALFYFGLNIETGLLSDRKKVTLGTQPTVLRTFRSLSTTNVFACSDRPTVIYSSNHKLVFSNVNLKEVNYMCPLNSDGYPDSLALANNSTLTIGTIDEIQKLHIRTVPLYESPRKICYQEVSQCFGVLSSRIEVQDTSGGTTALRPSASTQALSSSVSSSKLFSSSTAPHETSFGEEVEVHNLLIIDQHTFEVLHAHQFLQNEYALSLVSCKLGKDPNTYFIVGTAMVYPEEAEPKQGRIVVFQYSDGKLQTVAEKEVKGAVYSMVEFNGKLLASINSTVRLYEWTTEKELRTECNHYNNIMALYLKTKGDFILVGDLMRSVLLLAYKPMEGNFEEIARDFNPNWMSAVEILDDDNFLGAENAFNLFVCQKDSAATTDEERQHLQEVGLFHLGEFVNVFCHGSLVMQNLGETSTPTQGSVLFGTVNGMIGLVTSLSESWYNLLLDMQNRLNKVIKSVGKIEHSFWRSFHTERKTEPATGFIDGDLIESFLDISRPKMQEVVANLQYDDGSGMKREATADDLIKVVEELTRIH
Sequence of UniProt Q9BPY3 (Q9BPY3 whole entry, looked up): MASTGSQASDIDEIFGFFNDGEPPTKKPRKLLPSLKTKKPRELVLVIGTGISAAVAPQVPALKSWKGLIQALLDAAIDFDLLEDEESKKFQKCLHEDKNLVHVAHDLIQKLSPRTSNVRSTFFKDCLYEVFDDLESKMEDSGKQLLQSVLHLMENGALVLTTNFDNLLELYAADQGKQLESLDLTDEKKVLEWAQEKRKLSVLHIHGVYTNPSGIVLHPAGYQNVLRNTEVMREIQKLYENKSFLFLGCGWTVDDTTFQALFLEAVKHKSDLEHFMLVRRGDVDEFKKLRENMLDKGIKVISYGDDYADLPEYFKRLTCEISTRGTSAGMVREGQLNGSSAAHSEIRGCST
Sequence of UniProt O15121 (O15121 whole entry, looked up): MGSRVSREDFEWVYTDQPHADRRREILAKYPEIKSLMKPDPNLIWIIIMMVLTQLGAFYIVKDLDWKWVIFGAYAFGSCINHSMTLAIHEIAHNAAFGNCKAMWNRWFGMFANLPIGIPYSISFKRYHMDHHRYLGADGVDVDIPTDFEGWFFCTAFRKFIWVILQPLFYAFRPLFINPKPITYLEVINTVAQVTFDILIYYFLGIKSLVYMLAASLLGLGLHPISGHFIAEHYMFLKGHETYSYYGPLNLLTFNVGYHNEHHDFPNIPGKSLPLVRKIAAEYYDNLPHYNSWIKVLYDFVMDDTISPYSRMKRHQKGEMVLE
Sequence of UniProt Q9BV94 (Q9BV94 whole entry, looked up): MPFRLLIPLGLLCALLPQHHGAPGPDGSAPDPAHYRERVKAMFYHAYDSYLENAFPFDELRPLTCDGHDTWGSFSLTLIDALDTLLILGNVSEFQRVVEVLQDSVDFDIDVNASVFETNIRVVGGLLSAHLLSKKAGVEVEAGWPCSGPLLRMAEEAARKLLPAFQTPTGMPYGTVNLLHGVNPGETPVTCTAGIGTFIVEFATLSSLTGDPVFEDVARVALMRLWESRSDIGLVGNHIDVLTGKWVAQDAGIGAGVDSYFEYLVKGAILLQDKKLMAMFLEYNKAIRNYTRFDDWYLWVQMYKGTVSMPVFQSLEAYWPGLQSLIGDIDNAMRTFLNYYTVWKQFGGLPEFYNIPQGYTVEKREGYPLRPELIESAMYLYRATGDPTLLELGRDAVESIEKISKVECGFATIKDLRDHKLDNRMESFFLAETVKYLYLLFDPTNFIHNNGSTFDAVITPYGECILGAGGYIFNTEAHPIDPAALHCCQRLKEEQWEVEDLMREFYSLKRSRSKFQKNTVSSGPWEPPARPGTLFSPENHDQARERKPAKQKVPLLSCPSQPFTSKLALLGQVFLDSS
Sequence of UniProt P0CG12 (P0CG12 whole entry, looked up): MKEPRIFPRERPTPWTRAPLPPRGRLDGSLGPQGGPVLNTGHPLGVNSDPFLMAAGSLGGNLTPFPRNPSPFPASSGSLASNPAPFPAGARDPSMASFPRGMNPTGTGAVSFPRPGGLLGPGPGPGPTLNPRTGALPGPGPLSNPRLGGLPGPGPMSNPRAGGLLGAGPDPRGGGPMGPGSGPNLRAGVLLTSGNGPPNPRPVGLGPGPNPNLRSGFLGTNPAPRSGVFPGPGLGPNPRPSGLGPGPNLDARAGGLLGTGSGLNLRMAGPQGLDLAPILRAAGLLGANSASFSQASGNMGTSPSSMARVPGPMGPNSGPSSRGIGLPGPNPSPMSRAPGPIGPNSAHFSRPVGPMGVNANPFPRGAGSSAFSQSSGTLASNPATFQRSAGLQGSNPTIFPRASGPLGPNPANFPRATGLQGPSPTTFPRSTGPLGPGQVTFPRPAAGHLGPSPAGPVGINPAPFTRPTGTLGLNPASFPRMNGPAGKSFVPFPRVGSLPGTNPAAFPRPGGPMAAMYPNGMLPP

| Target | log2 fold change (bafetinib) | log2 fold change (nilotinib) | log2 fold change [1] | log2 fold change (dasatinib) | log2 fold change [2] | log2 fold change [3] | log2 fold change [4] | log2 fold change (tipifarnib) | log2 fold change (mubritinib) | log2 fold change [5] | log2 fold change [6] | log2 fold change [7] | log2 fold change (entinostat) | log2 fold change (citarinostat) | log2 fold change (silmitasertib) | log2 fold change [8] | log2 fold change [9] | log2 fold change [10] | log2 fold change (vorinostat) | log2 fold change [11] |
| --- | --- | --- | --- | --- | --- | --- | --- | --- | --- | --- | --- | --- | --- | --- | --- | --- | --- | --- | --- | --- |
| DNAJC24 (UniProt Q6P3W2) | -0.079 | 0.019 | -0.054 | 0.053 | 0.016 | -0.1 | -0.201 | 0.084 | 0.06 | 0.023 | 0.011 | -0.129 | 0.055 | 0.102 | 0.052 | -0.059 | -0.169 |  |  |  |
| DERPC (UniProt P0CG12) | -0.06 | 0.044 | -0.04 | 0.227 | -0.126 |  | 0.245 |  | 0.049 |  | 0.008 | -0.16 |  | -0.049 | -0.024 |  | -0.045 | -0.193 | -0.042 |  |
| CTSZ (UniProt Q9UBR2) | -1.01 (active) | 0.028 | -0.146 | 0.054 | -0.022 | 0.058 | 0.022 | 0.052 | 0.033 | -0.029 | -0.511 (active) | 0.044 | -0.023 | 0.019 | 0.008 | -0.047 | 0.006 | -0.027 | 0.013 | -0.005 |
| DSN1 (UniProt Q9H410) | 0.063 | 0.082 | -0.217 | -0.242 | 0.104 | 0.041 | 0.059 | 0.027 | -0.03 | -0.026 | -0.166 | -0.037 | 0.076 | 0.021 | 0.025 | -0.032 | -0.081 |  |  | -0.057 |
| DHFR (UniProt P00374) | 0.191 | 0.185 | -0.022 | -0.187 | 0.076 | 0 | 0.182 | 0.177 | -0.225 | 0.095 | 0.849 (active) | -0.139 | -0.02 | 0.042 | 0.57 (active) | 0.072 | -0.048 | 0.026 | 0.082 | 0.209 |
| EDRF1 (UniProt Q3B7T1) | -0.04 |  |  | -0.157 |  | -0.275 | -0.114 |  | 0.045 | -0.062 | -0.044 |  | -0.055 | -0.044 | -0.031 | -0.057 | -0.103 | -0.209 | 0.083 |  |
| DNAH10 (UniProt Q8IVF4) | 0.062 | -0.092 | 0.037 | 0.093 | 0.043 | 0.102 |  |  | 0.154 | 0.057 | -0.045 | 0.026 | -0.041 | 0.242 | -0.101 | -0.102 | 0.172 | -0.052 | 0.083 |  |
| CYB561A3 isoform 2 (UniProt Q8NBI2) | 0.03 | 0.012 | 0.065 | 0.034 | -0.029 | 0.004 | -0.044 | -0.087 | -0.015 | -0.019 | -0.066 |  | -0.004 | -0.081 | 0.04 |  | 0.035 | -0.223 | -0.254 | -0.075 |
| EXTL2 (UniProt Q9UBQ6) | -0.041 | -0.02 | 0.006 | -0.008 | -0.059 | -0.039 | -0.064 | 0.014 | 0.029 | -0.051 | -0.018 | 0.039 | -0.01 | -0.044 | -0.011 | 0.003 | -0.223 | 0.021 | 0.019 | -0.033 |
| FAM118B (UniProt Q9BPY3) | -0.083 | -0.114 | -0.106 |  | 0.022 | 0.014 | 0.02 | -0.083 | 0.015 | -0.034 | -0.381 (active) | -0.027 | 0.047 | 0.052 | -0.082 | -0.13 | -0.078 | 0.028 | 0.064 | -0.118 |
| EIF2AK3 (UniProt Q9NZJ5) | 0.082 | -0.201 | -0.072 | -0.017 | -0.067 | 0.845 (active) |  | -0.057 | 0.019 |  | -0.211 |  |  | -0.039 | -0.085 | 0.127 | 0.097 | 0.535 | -0.02 | 0.056 |
| DOHH (UniProt Q9BU89) | 0.653 (active) | 0.035 | -0.169 | 0.013 | -0.054 | -0.089 | 0.022 | 0.014 | 0.03 | 0.043 | 0.278 | 0.009 | -0.106 | 0.017 | 0.047 | 0.153 | 0.283 | 0.008 | -0.04 | 0.056 |
| DDB1 isoform 2 (UniProt Q16531) | -0.286 |  |  |  |  |  |  |  |  | -0.295 |  |  | -0.237 | -0.203 |  | -0.09 | -0.12 | -0.094 | -0.032 |  |
| EDEM2 (UniProt Q9BV94) | 0.094 | -0.096 | 0.003 | 0.114 | -0.011 | -0.046 | 0 | 0.15 | -0.117 | 0.004 | -0.054 | -0.039 | -0.003 |  | 0.027 | -0.029 |  | 0 | 0.001 | -0.108 |
| FAM241A (UniProt Q8N8J7) | -0.143 | -0.027 | 0.029 | 0.02 | -0.095 | 0.046 | 0.049 | 0.008 | 0.028 | 0.661 (active) | -0.032 | -0.004 | 0.424 (active) | -0.09 | 0.045 |  | -0.058 | -0.056 | -0.005 | -0.033 |
| ECH1 (UniProt Q13011) | 0.318 | -0.024 | 0.013 | 0.249 | -0.033 | 0.134 | 0.039 | -0.056 | -0.011 | 0 | 0.295 | -0.078 | -0.025 | 0.002 | -0.072 | -0.076 | 0.038 | -0.003 | -0.015 | -0.101 |
| CTU1 (UniProt Q7Z7A3) | -0.024 | -0.062 | -0.03 | -0.145 | -0.03 | 0.035 | 0.02 | -0.043 | 0.067 | 0.038 | -0.199 | -0.142 | 0.023 | 0.049 | 0.021 | 0 | 0.008 | 0.067 | 0.075 | -0.015 |
| DEGS1 (UniProt O15121) | -0.032 | 0.04 | -0.021 | -0.1 | -0.031 | -0.07 |  | -0.026 | 0.087 | -0.101 | 0.086 | -0.169 | -0.006 | 0.109 | -0.053 | -0.003 | -0.063 | -0.029 | 0.077 | 0.249 |

Source: the supplement of paper PMC10849652
